Most compounds without a hit are left out; they make up all but 4.5% or so of the library.
SKKanGAS inh = inhibitors of SKKanGAS S. pyogenes growth in kanamycin (SK-promoter or general growth effect); 1.3% of 300,000 active; AID 1662; BacTiter-Glo, 6 h; inhibition, % at 7.5 µM;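 active means mean replicate score, as percent of positive control median, at least 50; inconclusive means mean below 50 but one replicate at or above 50; inactive means mean and every replicate below 50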;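 further: strain carries kanamycin resistance gene driven by streptokinase promoter and grows in 40 µg/ml kanamycin; loss of luminescence reflects streptokinase promoter inhibition or plain growth inhibition; 0% = median of DMSO wells and 100% = positive control at its reference dose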
tim23-1 inh = tim23-1 yeast growth inhibition; AID 463212; 1.3% of 330,000 active; inhibition, % at 20 µM; S. cerevisiae tim23-1 growth, BacTiter-Glo luminescence, 24 h;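 active means growth inhibition of the mutant yeast at or above 50%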;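 further: temperature-sensitive mutant grown at 25 °C; plate controls were DMSO-treated mutant yeast for no effect and medium wells lacking yeast for full effect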
PfHsp90 yeast 2 = inhibits growth of yeast expressing Plasmodium falciparum Hsp90; inhibition, % at 9.4 µM; S. cerevisiae expressing PfHsp90, BacTiter-Glo ATP, 48 h; yeast lacking PDR1 and PDR3 efflux regulators; 0.32% of 310,000 active; AID 504621;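 active means every replicate shows inhibition above about 80%, whatever the replicate mean, limit read from the data; inconclusive means mean inhibition reaches the set limit but some replicate falls short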;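 further: 0% = DMSO neutral controls and 100% = 20 µM radicicol positive controls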
tim10-1 inh = inhibits growth of tim10-1 mutant yeast. S. cerevisiae tim10-1 ts strain growth, BacTiter-Glo, 24 h. inhibition, % at 20 µM. 2.2% of 330,000 active. AID 463190;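 active means inhibition of at least 40%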;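 further: mutant grown at 25 °C; 0% = DMSO wells with yeast and 100% = wells holding no yeast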
TIM10 inh = growth inhibitors of TIM10 yeast strain. S. cerevisiae TIM10 strain growth, BacTiter-Glo luminescence, 24 h. inhibition, % at 10 µM. 1.4% of 330,000 active. AID 463195;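 active means inhibition of 40% or more at the single tested concentration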;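 further: wild-type TIM10 isogenic control strain grown at permissive 25 °C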
NLRP3 yeast inh = inhibitors of NALP3 inflammasome in yeast; Yeast reconstituted NLRP3/ASC/caspase-1, beta-gal luminescence, 24 h; inhibition, % at 10 µM; 0.39% of 330,000 active;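 active means inhibition of 50% or more; inactive means inhibition below 50%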;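 further: plate controls were induced DMSO wells for no effect and uninduced yeast grown without galactose for full effect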
tim10-1 confirm = confirmation of tim10-1 mutant yeast growth inhibitors | shares compounds with tim10-1 inh | S. cerevisiae tim10-1 ts strain growth, BacTiter-Glo, 24 h | AID 463213 | inhibition, % at 20 µM | 56% of 7,400 active;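 active means inhibition of yeast growth at or above a set limit in either of two repeat tests at 20 µM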;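 further: tim10-1 mutant grown at permissive 25 °C to find synthetic lethal compounds; 0% = DMSO yeast wells and 100% = medium wells without yeast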
* hit, by the source's call; ? = inconclusive; . = no result shown.

SMILES | SKKanGAS inh | tim23-1 inh | PfHsp90 yeast 2 | tim10-1 inh | TIM10 inh | NLRP3 yeast inh | tim10-1 confirm
c1ccc(-c2noc(CN3CCN(C(c4ccccc4)c4ccccc4)CC3)n2)cc1 | -4.1 | 18.5 | -15.6 | 44.5* | 28.5 | 6.5 | 11.9
O=C(OCc1ccccc1)/C(=C/c1ccc(Cl)cc1)NC(=O)c1ccccc1Cl | 4.1 | -7.9 | . | -12.1 | -20.3 | 17.8 | .
O=C(c1cc(-c2cccc(Cl)c2)on1)N1CCN(c2ccccc2)CC1 | -0.9 | 20.4 | 13.4 | 2.5 | 32.0 | 10.5 | .
Cn1c(COc2ccc(F)cc2)nc2ccccc21 | -3.4 | 10.6 | -2.3 | -42.9 | -5.3 | 38.8 | .
COc1ccc(CCNC(=O)NC23CC4CC(CC(C4)C2)C3)cc1 | -0.9 | 37.6 | -37.2 | 45.1* | 24.1 | 7.3 | 35.5*
O=S(=O)(Nc1ncccc1O)c1ccc(Cl)cc1 | -5.4 | 10.9 | . | 7.7 | 7.1 | 5.9 | .
COc1ccc(CCNC(=O)Cn2nc(C)n3nc(-c4ccccc4)cc3c2=O)cc1OC | 1.0 | -4.7 | -0.7 | 7.6 | -1.4 | -1.5 | .
COc1ccc(N2CCN(C(=O)NC34CC5CC(CC(C5)C3)C4)CC2)cc1 | -8.5 | 30.8 | -1.1 | 47.8* | 14.5 | 6.3 | 23.8
CCOC(=O)C1=C(COC(=O)COc2cccc(C)c2C)NC(=O)NC1C (centres undefined) | . | 2.8 | -5.6 | 12.8 | 3.7 | 9.4 | .
CN(C)c1ccc(/C=C/c2nc3ccccc3s2)cc1 | 47.4 | 24.8 | 35.8 | 46.5* | 35.6 | 23.7 | 55.5*
O=C(Nc1nnc(-c2ccccn2)o1)c1ccc(Br)cc1 | 5.5 | 29.4 | -38.0 | 46.1* | 14.3 | 14.1 | 28.6
Cc1ccc(CN(Cc2ccco2)C(=S)Nc2ccccc2C)cc1 | 11.4 | 10.4 | 10.8 | 42.2* | 10.1 | 18.4 | 26.0
Cc1nnc(-c2ccccc2)c(=O)n1/N=C/c1c(O)ccc2ccccc12 | 69.7* | 31.9 | -0.5 | 49.4* | 37.3 | -0.7 | 18.6
O=c1oc(Nc2cccc(F)c2)nc2ccccc12 | 11.6 | 26.0 | 33.2 | 15.5 | 20.7 | 2.0 | .
COc1ccc(S(=O)(=O)N(C)C)cc1NC(=O)COC(=O)c1nc2nccc(C)n2n1 | -4.7 | 11.0 | 20.4 | -9.9 | -2.7 | -1.9 | .
N#Cc1ccc(/C=C/C(=O)c2ccccc2)cc1 | -1.2 | 23.0 | -14.8 | 47.6* | 34.4 | 43.6 | 42.6*
COCCn1c(-c2ccc(Br)cc2)csc1=Nc1cccnc1 | . | 28.7 | . | 41.5* | -1.2 | 21.3 | 16.7
c1ccc(C2C3=C(Nc4ncnn42)c2ccccc2CCC3)cc1 (centres undefined) | 2.6 | 10.2 | -22.3 | 7.8 | 6.0 | 19.2 | .
CCOC(=O)/C(C#N)=C\c1ccc(O)c(OC)c1 | 4.2 | 26.5 | -13.6 | 42.0* | 39.1 | -3.7 | 34.5*
CCOC(=O)c1ccc(NC(=S)NCCc2ccccc2)cc1 | -4.1 | 46.4 | -21.4 | 40.5* | 35.9 | 36.7 | 19.5
Cc1cc(C)c2c(=O)n(CC(=O)N3CCC(N4CCCCC4)CC3)sc2n1 | 0.7 | 13.8 | 4.9 | 12.2 | -3.6 | 3.5 | .
Cc1occc1C(=O)O/N=C(\N)c1ccccc1 | 47.5 | 44.0 | . | 28.0 | 24.3 | -11.2 | .
CCCCc1cc(=O)oc2cc(OC(C)C(=O)NCc3ccccn3)c(Cl)cc12 (centres undefined) | -1.1 | 24.4 | -60.9 | 41.3* | 5.2 | 5.4 | -36.0
O=C(N/N=C/c1ccc([N+](=O)[O-])o1)c1cc2c(ccc3ccccc32)o1 | . | . | -12.9 | . | . | . | .
Cc1ccc(S(=O)(=O)/N=C(/Nc2ccc(F)cc2F)c2ccccc2)cc1 | -3.0 | 27.3 | 6.0 | 23.9 | 9.7 | 19.8 | .
SMILES | SKKanGAS inh | tim23-1 inh | PfHsp90 yeast 2 | tim10-1 inh | TIM10 inh | NLRP3 yeast inh | tim10-1 confirm
COC(=O)c1sc(NC(=O)c2ccc(Cn3cc(Cl)cn3)o2)c(C#N)c1C | 32.0 | 19.6 | -17.5 | 44.4* | 13.2 | 5.2 | 30.0*
Cc1ccc(C(=O)ONc2ccc(N=NC(=O)c3ccccc3O)cc2)cc1 | 11.3 | 25.9 | -6.2 | 43.4* | 19.3 | 7.6 | 1.6
CCCN(C(=O)COC(=O)c1nc2nccc(C)n2n1)C1CCS(=O)(=O)C1 (centres undefined) | . | . | -14.7 | . | . | . | .
Cc1cccc(OCc2nc(C#N)c(N3CC(C)CC(C)C3)o2)c1 (centres undefined) | 12.4 | 17.5 | 38.1 | 26.9 | 0.2 | 6.6 | .
CCOC(=O)c1ccc(NC(=S)NCCc2ccccc2F)cc1 | 0.7 | 26.8 | . | 40.2* | 34.4 | 29.2 | 16.6
CCN(CC)C(=O)N1CCc2ccccc2C1CN1C(=O)c2ccccc2C1=O (centres undefined) | -3.8 | 42.0 | 12.3 | 48.3* | 27.7 | 0.9 | 21.9
Cc1nc2ccccc2c2oc(C(=O)NCC3COc4ccccc4O3)cc12 (centres undefined) | 14.1 | 29.8 | . | 40.6* | 5.5 | 24.0 | 9.6
Cc1ccc(/C=C/C(=O)N2CC(C)CC(C)C2)o1 (centres undefined) | -1.3 | 30.7 | . | 43.4* | 18.6 | 21.7 | 31.1
COc1cc(/C=C/c2nc3ccccc3s2)cc(OC)c1O | -0.4 | 37.1 | . | 43.9* | 32.4 | 17.3 | 27.3
CCCC(=O)NC(=S)Nc1ccc(Cl)cn1 | -0.8 | 46.9 | 14.1 | 45.1* | 38.9 | 20.0 | 31.9*
Cc1ccccc1C(=O)c1cccn1CC(=O)NCc1ccccc1Cl | 0.3 | 8.1 | 2.6 | 18.7 | -17.1 | 0.1 | .
Cc1cccc(/C=C2\Sc3ccc(C(=O)N4CCOCC4)cc3N(C)C2=O)c1 | -7.0 | 9.6 | 6.0 | 17.3 | -1.6 | 19.5 | .
COc1ccc(C2SCC(=O)N2CCc2ccc(OC)c(OC)c2)cc1 (centres undefined) | 4.2 | -14.8 | 6.8 | 29.3 | 10.2 | 10.9 | .
CCc1ccc(C2NC(=S)NC3=C2C(=O)N(c2ccccc2OC)C(c2ccc(CC)cc2)N3)cc1 (centres undefined) | 6.9 | 15.3 | -10.7 | 24.9 | 31.3 | -8.1 | .
Cc1ccccc1NC(=O)c1cc(N)ccc1N1CCCCC1 | . | 34.7 | . | 41.3* | 20.6 | -3.6 | 31.8*
CCN(C(=O)Cn1nc(C)n2c(cc3cc(C)ccc32)c1=O)c1ccccc1 | 4.4 | 35.5 | 1.1 | 37.9 | 21.2 | 4.1 | .
Cc1ccnc(Nc2nc(-c3ccc(F)cc3)cs2)c1 | 0.8 | 47.2 | -0.1 | 41.8* | 31.3 | 19.7 | 14.2
CCOC(=O)C1CCCN(C(=O)Cn2sc3nc(C)cc(C)c3c2=O)C1 (centres undefined) | 6.4 | 6.9 | -9.1 | 40.6* | 3.0 | -5.8 | 30.4
CC(=O)Oc1ccc2occ(/C=N/c3cc(=O)[nH]c(=S)[nH]3)c(=O)c2c1 | 3.1 | 4.4 | 19.6 | 8.9 | -0.1 | 1.4 | .
CC(C)(C)c1ccc(C(=O)OCC(=O)NC2CC2)cc1 | . | 15.1 | -34.8 | 29.1 | 8.2 | 30.9 | .
C=CCc1c(C)nc(SC)nc1Nc1ccccc1 | -0.5 | 35.0 | . | 44.2* | 19.5 | 21.3 | 26.5
CCc1ccccc1NC(=O)CNC(=O)CNC(=O)c1cccs1 | . | -5.5 | 2.7 | -5.5 | -0.2 | -1.9 | .
CC(C)Sc1cc(N2CCCC2)nc(-c2ccccc2Cl)n1 | -10.8 | 29.8 | . | 11.9 | 16.1 | 34.0 | .

Bioassay records from PubChem.
